Data as given in PubChem BioAssay AID777 (Sanford-Burnham Center for Chemical Genomics, 2007).
Hit rate of the full screen: of about 96,000 compounds, about 19,000 (20%) were called active.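 How the source made its calls: active means blocking of liver enzyme CYP2C9 beyond about 50% at 5 µM (limit read from the data); inactive means the rest.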 The list is a sample of the results.

Each molecule was assayed against Cytochrome P450 2C9 (Homo sapiens) (UniProt P11712) (assay: blockers of cytochrome P450 2C9 activity – biochemical, luminescence, ADME assay, primary screen (AID 777)). Conditions: CYP2C9 Supersomes, luciferin-H conversion, at 5 µM, stronger effect = higher value.
Cytochrome P450 2C9 (Homo sapiens), sequence (P11712 whole entry, looked up): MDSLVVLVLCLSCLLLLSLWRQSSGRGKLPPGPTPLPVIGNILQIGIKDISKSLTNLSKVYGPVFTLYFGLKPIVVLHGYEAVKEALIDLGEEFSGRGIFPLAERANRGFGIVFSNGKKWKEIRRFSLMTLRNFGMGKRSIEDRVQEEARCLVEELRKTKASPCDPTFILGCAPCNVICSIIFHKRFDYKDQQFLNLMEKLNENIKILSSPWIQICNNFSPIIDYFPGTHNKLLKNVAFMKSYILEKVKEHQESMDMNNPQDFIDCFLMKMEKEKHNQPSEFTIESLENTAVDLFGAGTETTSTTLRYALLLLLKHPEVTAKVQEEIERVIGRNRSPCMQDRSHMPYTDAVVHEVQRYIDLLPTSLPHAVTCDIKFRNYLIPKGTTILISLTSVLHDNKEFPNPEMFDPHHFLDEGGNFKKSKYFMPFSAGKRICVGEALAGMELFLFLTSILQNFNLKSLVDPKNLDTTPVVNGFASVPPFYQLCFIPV

Row | SMILES | inhibition
1 | CC(C)(CNC(=O)c1cc(=O)[nH]c2ccccc12)N1CCOCC1 | 8% (inactive)
2 | Cc1cc([N+](=O)[O-])ccc1NCc1cccc([N+](=O)[O-])c1 | -1.6% (inactive)
3 | O=C(Nc1nc2ccc(S(=O)(=O)N3CCCC3)cc2s1)C1CCCO1 (centres undefined) | 46.1% (inactive)
4 | CCOc1ccc(Cn2c(SCCCCC#N)nc3c2c(=O)n(C)c(=O)n3C)cc1OCC | 31.1% (inactive)
5 | CCOc1ccc2cc(C#N)c(SCC(=O)OC)nc2c1 | 21.4% (inactive)
6 | Cn1c(=O)cc(SCC(=O)N2CCCC2)c2cc(Cl)ccc21 | 0.1% (inactive)
7 | CCOC(=O)C(Sc1ncc(C#N)c(N)n1)C(C)C (centres undefined) | 25.3% (inactive)
8 | Cc1cc(C(=O)OC(C)C(=O)Nc2cccc(S(=O)(=O)N3CCOCC3)c2)c(C)o1 (centres undefined) | 97.4% (active)
9 | O=P(O)(CN1CCCCC1)CN1CCCCC1 | -9.6% (inactive)
10 | O=C(c1c(Cl)nc2sccn12)N1CCCc2ccccc21 | 28.1% (inactive)
11 | CCOC(=O)C1=C(C)Nc2sc(C(=O)c3ccc(Br)cc3)c(N)c2C1c1ccc(C(=O)OC)cc1 (centres undefined) | 91.9% (active)
12 | CCN1C(=O)/C(=C2/Sc3ccccc3N2CCCS(=O)(=O)O)SC1=S | 7% (inactive)
13 | Cc1ccccc1NC(=O)c1cnn(-c2ccccc2)c1NC(=O)c1ccco1 | 1.2% (inactive)
14 | Cc1cc(C(=O)CSc2nc(N)cc(=O)[nH]2)c(C)n1CCc1ccc(Cl)cc1 | 11.4% (inactive)
15 | Cn1cccc1C(=O)NC(=O)COC(=O)Cc1coc2ccc3ccccc3c12 | -91.7% (inactive)
16 | CCCCNC(=O)C1CCCN(S(=O)(=O)c2ccc(S(=O)(=O)NCC(C)C)cc2)C1 (centres undefined) | 46% (inactive)
17 | COC(=O)c1sc(NC(=O)c2csc3c2CCCC3)nc1C | -7.3% (inactive)
18 | COc1ccccc1N1CC(C(=O)Nc2ccc(S(=O)(=O)N3CCOCC3)cc2)CC1=O (centres undefined) | 8.1% (inactive)
19 | O=C(CN1C(=O)NC2(CCCCC2)C1=O)NCCC1=CCCCC1 | -1.7% (inactive)
20 | c1ccc(CC2CCN(c3nc4ccccc4n4cnnc34)CC2)cc1 | 20.5% (inactive)
21 | O=C(O)c1ccc(-n2cccc2)cc1O | 4.7% (inactive)
22 | COc1ccc(Cn2cccc(NC(=O)Nc3ccc(C#N)cc3)c2=O)cc1 | 14.3% (inactive)
23 | Fc1ccc2[nH]c3c(N4CCSCC4)ncnc3c2c1 | 60.5% (active)
24 | CC1CC(c2ccccc2)n2nc(NC(=O)c3cccs3)nc2N1 (centres undefined) | 0.9% (inactive)
25 | Cn1c(NN)nc2sc3c(c2c1=O)CCC3 | 68.1% (active)

Row | SMILES | inhibition
26 | O=C(NCCc1ccccc1)c1ccc(OCCOc2ccccc2)cc1 | -10.5% (inactive)
27 | COC(=O)C(C)C1Sc2ccccc2NC1=O (centres undefined) | 2.8% (inactive)
28 | Cc1cccc(COc2ccccc2/C=N/Nc2ccc([N+](=O)[O-])cc2)c1 | 43.5% (inactive)
29 | O=C(Cn1c(=S)nc2ccccn21)N1CCc2ccccc2C1 | 4.1% (inactive)
30 | O=C1c2oc3ccc(Br)cc3c(=O)c2C(c2cccc(F)c2)N1CCO (centres undefined) | 23.9% (inactive)
31 | Cc1onc(-c2ccccc2Cl)c1C(=O)NCCn1ccc2ccccc21 | 54.6% (active)
32 | CC(=O)c1ccc2c(c1)c1ccccc1n2CC(C)C | 20.5% (inactive)
33 | CCOC(=O)c1c(C)oc2ccc(OCC(=O)N(CC)CC)cc12 | -13.4% (inactive)
34 | CC(CC(=O)Nc1cc(C(F)(F)F)ccc1Cl)c1ccccc1 (centres undefined) | -141% (inactive)
35 | COc1ccc(Cl)cc1S(=O)(=O)Nc1cccc(C(=O)O)c1 | 14.1% (inactive)
36 | C[N+]1(CCNC(=O)/C=N/O)CCCCC1 | 5.6% (inactive)
37 | Cc1cccc(-n2ncc(C#N)c2-n2cccc2)c1 | 39.8% (inactive)
38 | O=C(C(c1ccccc1)c1ccccc1)N1CCN(CC(O)COc2ccccc2)CC1 (centres undefined) | 65.6% (active)
39 | O=C(c1cccnc1NCc1ccccc1)N1CCOCC1 | 4% (inactive)
40 | CC(C)OC(=O)C(C#N)c1nc2ccccc2nc1N1CCN(Cc2ccccc2)CC1 (centres undefined) | 62.6% (active)
41 | COC(=O)c1ccc(C(=O)Nc2cc(Cl)ccc2Cl)cc1NC(=O)c1ccccc1C | -13.7% (inactive)
42 | Cc1ccc(C(=O)N/C(=C/c2ccco2)C(=O)NCCc2c[nH]c3ccccc23)cc1C | 52.5% (active)
43 | Cc1cc(C)c2cc(CN(Cc3nnnn3Cc3ccc(F)cc3)C3CCCC3)c(=O)[nH]c2c1 | -7.2% (inactive)
44 | Cc1ccccc1-c1nc(CS(=O)(=O)CC(=O)N2CCc3ccccc3C2)c(C)o1 | 72.4% (active)
45 | Cc1ccc(-n2c(C)cc(/C=C(\C#N)C(=O)NCC3CCCO3)c2C)cc1 (centres undefined) | 13.8% (inactive)
46 | Cc1c(Cl)c([N+](=O)[O-])nn1Cc1ccc(C(=O)N/N=C\c2cc(Cl)ccc2O)o1 | 41.2% (inactive)
47 | Nc1ncc(-c2cc3ccccc3oc2=O)s1 | 24% (inactive)
48 | OCCN1CCOCCOCCN(CCO)CCN(CCO)CC1 | 12.8% (inactive)
49 | S=c1nccc(-c2cc(Cl)sc2Cl)[nH]1 | -6.6% (inactive)
50 | CCOC(=O)NNC(=O)c1ccc(Cl)cc1 | 1.4% (inactive)

Row | SMILES | inhibition
51 | CCOc1ccccc1NC(=O)CCN1CCN(S(=O)(=O)c2ccc(OC)cc2)CC1 | 41.4% (inactive)
52 | CCOc1ccc(NC(=O)CN(C)CC(=O)Nc2cccc(Cl)c2C)cc1OCC | 56.1% (active)
53 | CC(CN1CCOCC1)c1ccccc1 (centres undefined) | 2.7% (inactive)
54 | Cn1c2ccccc2c2c(C(=O)N3CCN(c4ccc(F)cc4)CC3)cn(C3CCCC3)c(=O)c21 | 89.6% (active)
55 | CN(C)CC(O)COc1ccc(C(C)(C)c2ccc(OCC(O)CN(C)C)cc2)cc1 (centres undefined) | -6.4% (inactive)
56 | Cc1ccccc1C(=O)Nc1cccc(-c2nnc(SCC(=O)O)n2C)c1 | -11.4% (inactive)
57 | CCOC(=O)N1CCN(C(c2cccnc2)c2ccc3cccnc3c2O)CC1 (centres undefined) | 32.6% (inactive)
58 | CCCCOc1ccc(-c2ncc(C(=O)OCC)c(N)n2)cc1 | -19.4% (inactive)
59 | Cn1c(=O)cc(OCCCC(=O)N2CCN(c3ccccn3)CC2)c2ccccc21 | 30.3% (inactive)
60 | CC1(C)CC(=O)C(C=NCCC2=CCCCC2)=C(O)C1 | 0.7% (inactive)
61 | Cc1cc(C)nc(NC2=NCC(=O)N2c2ccc(Cl)cc2)n1 | -8.5% (inactive)
62 | Cc1nc(SCC(=O)N2CCc3ccccc3C2)c2c(C)c(C)sc2n1 | 55.9% (active)
63 | CCOC(=O)c1ccc(COC(=O)CCc2nc(-c3ccccc3)c(-c3ccccc3)o2)cc1 | 85.6% (active)
64 | Fc1ccc2[nH]c3c(N4CCN(Cc5ccc6c(c5)OCO6)CC4)ncnc3c2c1 | 81.2% (active)
65 | CCCC(NC(=O)c1ccccc1)c1nc2ccccc2n1Cc1ccc(C(=O)OC)o1 (centres undefined) | 14.1% (inactive)
66 | O=C(CN1C(=O)C2C3C=CC(C3)C2C1=O)NCC1COc2ccccc2O1 (centres undefined) | -1.1% (inactive)
67 | Cc1ccc(NC(=O)N2CCC(c3nc4c(nnn4Cc4c(F)cccc4Cl)c(=O)[nH]3)CC2)cc1 | 87.7% (active)
68 | CCCc1cc(=O)[nH]c(SCC(=O)c2cc(C)n(CCC)c2C)n1 | 5.3% (inactive)
69 | COc1ccc(OC)c(N=Cc2c(O)[nH]c3ccccc23)c1 | 15.1% (inactive)
70 | O=C(c1ccco1)N1CCN(C(=O)C2CC(c3ccc(Cl)c(Cl)c3)=NO2)CC1 (centres undefined) | 43.9% (inactive)
71 | CCCCCN1CC(O)=C(c2ccccc2)C1=N | -11.3% (inactive)
72 | CCn1c(NCCc2ccc(OC)c(OC)c2)nc2c1c(=O)n(C)c(=O)n2C | 12.4% (inactive)
73 | CCOC(=O)C1=C(CSc2nccn2C)NC(=O)NC1c1ccc(OC)cc1 (centres undefined) | 17.2% (inactive)
74 | Cc1cc(C)cc(NS(=O)(=O)c2ccc(Oc3ncc(C(F)(F)F)cc3Cl)cc2)c1 | 47.2% (inactive)
75 | O=C(CCSc1ccccc1)NCCSc1ccccn1 | 41.7% (inactive)

Row | SMILES | inhibition
76 | CC(C)CCn1c(CN(C)Cc2ccccc2)nc2c1c(=O)n(C)c(=O)n2C | 95.6% (active)
77 | O=C(CSc1nc2cc3c(cc2c(=O)n1CCC1=CCCCC1)OCO3)NCc1ccco1 | 8.9% (inactive)
78 | Cc1ccc(C(=O)N2CCN(C3CCCCC3)CC2)s1 | 25.8% (inactive)
79 | C=CCn1c(COc2ccccc2)nnc1SCC(=O)NCC(=O)OCC | -5.6% (inactive)
80 | CN(c1cccc(NC(=O)Nc2ccc(Cl)cc2)c1)S(C)(=O)=O | 30.6% (inactive)
81 | Cc1nn(C)c(Oc2ccccc2)c1[N+](=O)[O-] | 29.1% (inactive)
82 | COc1ccc(Nc2cc(=O)oc3ccccc23)cc1 | -27.6% (inactive)
83 | Cc1ccccc1CSCC(=O)NC(=O)NC(C)(C)C | 62.3% (active)
84 | O=C(NCCSc1ccccc1)c1ccco1 | -18.4% (inactive)
85 | O=C(Nc1ccc2c(c1)OCCO2)c1cnccn1 | 4.9% (inactive)
86 | O=C(Nc1ccc2ccccc2c1)Nc1ccc2snnc2c1 | 19.3% (inactive)
87 | CC1(c2ccccc2Cl)NC(=O)N(CC(=O)NC(=O)NCc2ccco2)C1=O (centres undefined) | 67.6% (active)
88 | CCN(CC)c1nc(-c2ccccc2)cc(C(F)(F)F)c1C#N | 89.5% (active)
89 | COC(=O)/C=C/C(=O)NCc1ccco1 | 1.2% (inactive)
90 | CCOc1ccc(NC(=O)N(CCC(C)C)C(C)c2ccco2)cc1 (centres undefined) | 43.6% (inactive)
91 | COc1ccc(S(=O)(=O)N2CCCC(C(=O)N3CCN(C)CC3)C2)cc1C (centres undefined) | -24% (inactive)
92 | Oc1c(C=Nc2cccc3nsnc23)ccc2ccccc12 | -15.3% (inactive)
93 | Nc1nc2n(n1)C(c1ccco1)CC(c1ccc(Cl)c(Cl)c1)N2 (centres undefined) | 50% (active)
94 | O=C(c1cccc(C(=O)N2CCc3ccccc32)n1)N1CCc2ccccc21 | 8.6% (inactive)
95 | Cc1nc2ccc(NC(=O)N3CCC(c4ccccc4)C3)cc2nc1C (centres undefined) | 51.4% (active)
96 | Cc1ccsc1C(C(=O)NC1CCCCC1)N(C(=O)Cc1cccs1)C1CC1 (centres undefined) | 18.5% (inactive)
97 | ON=C1/C(=N\O)CC2(C/C1=N/O)OCCO2 | -14.6% (inactive)
98 | CC(Sc1nncs1)C(=O)NCc1ccc2c(c1)OCO2 (centres undefined) | 29.7% (inactive)
99 | O=C1c2ccccc2C(=O)N1CCc1nn[nH]n1 | 0.5% (inactive)
